Shown are actives, neighbours in structure and some others; about 21% of the full set was active somewhere.
Shiga toxin inh – inhibitors of Shiga toxin in Vero cells | Vero cells, Shiga toxin protein synthesis inhibition reporter | inhibition, % at 38.7 µM | actives 9.2% (n = 290,000) | AID 2315; in the data active = inhibition mostly above about 28%, no sharp cut-off; inactive = mostly below about 43%
HCV inhibitor – blocks hepatitis C virus. Huh7.5.1 HCVcc-Cre infection, luciferase reporter, 44 h. Potency, µM (top dose mostly 41.8 µM), most hits filed as inhibitors. actives 3.4% (n = 340,000)
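Cells (1,000/well) were plated 4 h before compound, then infected with HCVcc-Cre virus (~0.5 moi). After 44 h further culture, infection was read as luciferase luminescence following a 15 min substrate incubation at room temperature.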
Cycloheximide cs – counter-screen for Shiga toxin inhibitors: cycloheximide protein synthesis inhibition; actives 12% (n = 300,000); AID 2314; cell reporter, cycloheximide protein synthesis inhibition counterscreen; max response, %; in the data active = max response mostly above about 13%, no sharp cut-off; inactive = mostly below about 14%; also: read at 38.3 µM for the half of the compounds with a filed dose
Pf growth 48h – P. falciparum growth inhibition at 48 hours (one generation); actives 5.9% (n = 310,000); Potency, µM (top dose mostly 28.7 µM), actives largely listed as inhibitors; P. falciparum luciferase growth in erythrocytes, 48 h
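Luciferase-expressing parasites in RBCs, 2% Hct / 0.1% parasitemia final; RPMI 1640 + 0.5% Albumax; 37 C, 5% CO2, one generation; luminescence read-out, lower signal = inhibition.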
Pf growth 96h – P. falciparum growth inhibition at 96 hours. P. falciparum luciferase reporter growth, 96 h. Potency, µM (top dose mostly 28.7 µM), hits mostly inhibitors. actives 6.9% (n = 320,000). AID 504834
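96 h incubation, 37 C, 5% CO2, of luciferase-reporter P. falciparum-infected RBCs (2% hematocrit, 0.05% parasitemia final) with test compounds; endpoint luminescence.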
AMA1 RON2 block – inhibitors of Plasmodium falciparum AMA1-RON2 interaction; AlphaScreen AMA1-biotinylated RON2 peptide binding; Potency, µM (titrated, usually from 58.2 µM), actives largely listed as inhibitors; actives 0.2% (n = 360,000); also: nearly all actives have a fitted effect of over 45% in size
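AMA1 (3D7) with his tag at 25 nM final met compounds first, then biotinylated RON2 peptide at 25 nM; detection used donor plus acceptor beads, 10 µg/mL apiece, read by AlphaScreen after 30 min at room temperature.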
Numbers stand for hits; n = inactive; u = inconclusive; x = no result shown; [ ] = another dose, or the depositor's remark. Unless noted, calls follow the shape of the dose curve; as a rule, active = well fitted curve in the direction sought with a large enough effect; inconclusive = small, poorly fitted or top-dose-only effect, or another doubt; inactive = no such curve, though single readings can be large; an effect the other way counts as inactive or inconclusive.

SMILES | Shiga toxin inh | HCV inhibitor | Cycloheximide cs | Pf growth 48h | Pf growth 96h | AMA1 RON2 block
O=c1[nH]c(=S)[nH]c2c1C(c1ccc(Cl)cc1)OC(CCc1ccccc1)C2 (centres undefined) | x | x | x | x | x | n
C/C(=N\NC(=O)c1ccc(OC2CCCC2)cc1)c1ccc(O)cc1 | n | n | n | u | 13µM | n
CCOc1cc(/C=N/Nc2nn3cnnc3c3ccccc23)ccc1O | n | u | 12 | u | n | n
CCC(C)NC(=O)C1CCCN(S(=O)(=O)c2ccc3c(c2)CC(C)N3C(C)=O)C1 (centres undefined) | n | n | n | n | n | n
COc1ccc(CNC(=O)Nc2cc(C)cc(C)c2)cc1 | 48 | n | 24 | n | n | n
O=C(NCc1ccccc1)c1cc(C2CCCCN2S(=O)(=O)c2cccs2)on1 (centres undefined) | x | x | x | x | x | n
CN(C)c1nc2sc3c(c2c(=O)n1C)CC(C)(C)OC3 | 44 | n | 11 | n | n | n
CCCN(CCC)C(=O)Cn1c(=O)n(CCC(=O)NCCc2ccccc2)c(=O)c2ccccc21 | n | n | n | x | 9.3µM | n
Cc1cnc(NC(=O)c2cc3ccccc3o2)s1 | n | n | 17.7 | n | n | n
CC1=C(C)CC(C(=O)NNC(=O)c2ccccc2)C(C(=O)O)C1 (centres undefined) | 79 | n | 24 | n | n | n
COc1cccc(Cn2c(N)c(C#N)c3nc4ccccc4nc32)c1OC | n | n | n | u | 10µM | n
CSc1nc(N)nc(SCCS(=O)(=O)c2ccc(Cl)cc2)c1C#N | n | 10µM | n | n | n | n
CC(C)CCNC(=O)C(c1ccc(O)cc1)N(C(=O)C1COc2ccccc2O1)c1cccc(O)c1 (centres undefined) | n | n | n | 12µM | u | n
CN1CCN(C(=S)NC(=O)c2ccccc2Cl)CC1 | n | n | n | n | n | n
CCOc1cc(NC(=O)c2ccco2)c(OCC)cc1NC(=O)c1cc(OC)c(OC)c(OC)c1 | n | u | n | u | n | n
COc1ccc(OCC(=O)NC(=S)N2CCCc3ccccc32)cc1 | 152 | u | 35 | u | x | u
Cc1cc(C)c(C(=O)NNC(=O)c2cccnc2)c(C)c1 | n | n | n | n | n | n
O=C(O)c1cccnc1SCCc1ccccc1 | 41 | n | 42 | n | u | n
Cc1ccccc1NC(=O)CCCC(=O)c1ccccc1 | n | n | n | u | u | n
CCN1CCN(c2ccc(S(=O)(=O)N3CCCCC3)cc2NC(=O)c2cccc(OC(F)F)c2)CC1 | x | u | x | u | 10µM | n
O=C(Nc1cccc(Cl)c1)c1ccncc1 | n | n | n | n | n | n
Cc1ccc(S(=O)(=O)N2CN(Cc3ccco3)c3nc4ccccc4nc32)cc1 | n | u | n | u | u | n
NC(=O)c1cc(NC(=O)c2cc(Br)c(Br)s2)cc(C(N)=O)c1 | n | n | n | n | 8.3µM | n
O=C(Nc1ccccc1)OCCc1ccccn1 | x | n | x | x | x | n
O=C(Nc1ccc(F)cc1)c1ccc2snnc2c1 | 52 | n | 29 | n | n | n
SMILES | Shiga toxin inh | HCV inhibitor | Cycloheximide cs | Pf growth 48h | Pf growth 96h | AMA1 RON2 block
O=C1c2cccc3cc([N+](=O)[O-])cc(c23)C(=O)N1/N=C/c1ccc(O)cc1O | n | u | n | 11.7µM | u | n
COc1ccc(O)c(CNn2c(-c3ccc(Br)cc3)nc3ccccc3c2=O)c1 | n | n | n | 9.28µM | n | n
COc1cccc(NC(=O)c2cc3ccccc3oc2=O)c1 | x | n | 42.5 | n | u | n
C=CCC(O)[C@H](Cc1cnc2ccccc2c1)[C@H](/C=C/CCCC)c1ccccc1 (some centres undefined) | n | x | n | x | x | x
COc1ccc(CNC(=S)NC(C)CCc2ccccc2)cc1 (centres undefined) | n | n | n | u | n | n
COc1ccc(NC(=O)C(=O)c2cn(CC(=O)N3CCCC3)c3ccccc23)c(OC)c1 | n | n | n | n | n | n
CN(c1ccccc1C(=O)Nc1cccc(C(F)(F)F)c1)S(C)(=O)=O | n | n | n | n | u | n
Cc1ccccc1/C=N/Nc1nc2ccccc2c(=O)n1O | 75 | n | 20 | n | n | n
COc1ccc2oc(=N)c(C(=O)Nc3ccc(C)cc3)cc2c1 | n | n | n | n | u | n
CCc1nnc(NC(=O)c2cc3ccccc3oc2=O)s1 | n | n | 10.7 | n | x | n
CC(C)OCCCNC(=O)Cn1ccc2cc(S(=O)(=O)N3CCCCC3)ccc21 | n | n | n | u | n | n
Cc1cc(C(=O)CSc2nnnn2-c2ccc(Cl)cc2)c(C)n1CC1CCCO1 (centres undefined) | n | u | n | n | n | n
Cn1cc(CNCc2cn[nH]c2-c2ccc(F)cc2)c(-c2ccc3c(c2)OCCO3)n1 | n | n | n | n | n | n
O=C(COC(=O)c1ccc(F)cc1)Nc1cc(S(=O)(=O)N2CCOCC2)ccc1N1CCCC1 | n | n | n | n | n | n
CCOC(=O)CN1CCC(c2cc(-c3ccc(Cl)cc3)n[nH]2)CC1 | n | n | n | n | u | n
O=C(c1ccc(N2CCN(C(=O)c3ccccc3Br)CC2)cc1)c1cccc(F)c1 | n | u | n | u | 9.3µM | n
O=C(CSc1nccc(=O)[nH]1)c1cc2ccccc2o1 | 47 | n | 34 | n | n | n
CCCCCN=C(N)N/N=C/c1c[nH]c2ccc(OC)cc12 | x | u | x | 3µM | 3µM | n
O=C(COc1ccc(Cl)cc1)OCCNC12CC3CC(CC(C3)C1)C2 | x | x | x | n | n | x
CCc1ccc(N2C(=O)NC(=O)C(CCc3ccncc3)(CCc3ccncc3)C2=O)cc1 | n | n | n | u | n | n
Cc1ccc(OC(=O)c2cccnc2)cc1 | n | n | n | n | 11.7µM | n
COc1ccc(-n2cc(CNC(C)c3ccncn3)c(-c3cccc(F)c3)n2)cc1 (centres undefined) | n | n | n | n | u | n
COc1ccccc1-c1nnc(SCC(=O)N2CCOCC2)o1 | n | n | n | n | n | n
CCN(CC)S(=O)(=O)c1ccc(Nc2nc3ccccc3n3nnnc23)cc1 | 108.9 | n | 31.7 | 4.65µM | n | n
COc1ccc(NC(=S)N2CCC(NC(=O)C3CCCCC3)CC2)cc1 | n | n | n | n | n | n
SMILES | Shiga toxin inh | HCV inhibitor | Cycloheximide cs | Pf growth 48h | Pf growth 96h | AMA1 RON2 block
CCO[C@@H]1OC(C(=O)NCc2nc3ccccc3[nH]2)=C[C@H](c2csc3ccccc23)[C@H]1CCCO | n | n | n | u | 13.1µM | n
C#CCNC(=O)C1=C[C@H](c2csc3ccccc23)C[C@H](OCc2ccc(CO)cc2)O1 | n | u | n | u | u | n
C[C@H]1CN([C@@H](C)CO)C(=O)c2cc(Br)cnc2O[C@H]1CN(C)C(=O)C1CCC1 | x | x | x | x | x | n
O=C(NC1CCCC1)C(c1ccc(O)cc1)N(CC1CCCO1)C(=O)C1COc2ccccc2O1 (centres undefined) | n | n | n | u | n | n
CCCCN(C(=O)c1ccccc1OCc1ccc(F)cc1)c1c(N)n(CC(C)C)c(=O)[nH]c1=O | n | u | n | u | u | n
Clc1ccc(NCc2ccsc2)cc1 | 26.9 | x | 13.1 | n | n | x

Source: PubChem
